Where “and” joins values, the source holds several entries; their conditions need not be identical. Identical values can stand only once. Records with an inconclusive call do not appear. Calls of active or inactive are those of the source. Unless noted, the call rests on the fitted dose curve; in most records, active means well fitted curve in the direction sought with a large enough effect in the repeat runs; inconclusive means weak or mixed curves; inactive means no such curve, though single readings can be large; an effect the other way counts as inactive or inconclusive.
Assays:
[1] = target: Thyrotropin receptor (Homo sapiens) (UniProt P16473); experiment: qHTS assay to identify small molecule agonists of the thyroid stimulating hormone receptor (TSHR) signaling pathway (AID 1224843; calls by dose curve; further: nearly all actives have a fitted effect of over 45% in size)
Chain of Thyrotropin receptor (Homo sapiens) (P16473 whole entry, looked up): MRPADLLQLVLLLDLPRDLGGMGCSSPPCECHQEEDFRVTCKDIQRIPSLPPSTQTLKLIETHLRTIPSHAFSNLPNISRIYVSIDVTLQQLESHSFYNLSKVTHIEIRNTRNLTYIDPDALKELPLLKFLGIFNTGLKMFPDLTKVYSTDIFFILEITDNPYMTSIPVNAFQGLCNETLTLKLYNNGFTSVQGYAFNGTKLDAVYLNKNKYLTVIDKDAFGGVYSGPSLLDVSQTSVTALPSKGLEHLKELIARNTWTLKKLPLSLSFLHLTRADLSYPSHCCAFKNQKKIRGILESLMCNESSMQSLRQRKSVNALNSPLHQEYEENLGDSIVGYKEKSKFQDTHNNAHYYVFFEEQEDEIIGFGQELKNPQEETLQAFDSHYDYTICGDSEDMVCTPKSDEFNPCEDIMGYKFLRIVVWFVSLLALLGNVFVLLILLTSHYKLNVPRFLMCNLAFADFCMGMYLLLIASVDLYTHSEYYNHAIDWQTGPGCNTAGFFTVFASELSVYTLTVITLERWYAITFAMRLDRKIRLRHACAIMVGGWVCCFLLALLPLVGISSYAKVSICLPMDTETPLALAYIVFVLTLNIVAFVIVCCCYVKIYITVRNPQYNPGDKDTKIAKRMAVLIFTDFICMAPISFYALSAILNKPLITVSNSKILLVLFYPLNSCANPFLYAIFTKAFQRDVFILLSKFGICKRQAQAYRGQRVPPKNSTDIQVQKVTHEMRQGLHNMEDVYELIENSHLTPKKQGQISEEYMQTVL
Summary of the method: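 TSHR-HEK293 cells in agonist mode, 30 min room-temperature step, then cAMP measured by competitive HTRF (cAMP-d2 with anti-cAMP cryptate) after 1 h at room temperature. Tested at 15 concentrations in triplicate.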

[2] = qHTS assay to identify small molecule agonists of the hypoxia (HIF-1) signaling pathway - cell viability counter screen (AID 1224844; calls by dose curve; further: nearly all actives have a fitted effect of over 50% in size)
Summary of the method: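 Luminescent ATP content (CellTiter-Glo, 30 min, room temperature) served as the viability measure in HRE-bla ME-180 cells exposed to compounds for 17 hrs in low-serum medium (0.5% dialyzed FBS).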

[3] = qHTS assay to identify small molecule agonists of H2AX (AID 1224845; active means well fitted activation curve with a large enough effect in the signal ratio in the repeat runs, not every such curve was filed as active; the % refers to the signal ratio)
Summary of the method: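 Wild-type CHO-K1 cells, plated overnight, exposed 3hr at 37C to 15 concentrations (0.76% DMSO final). Lysed, then HTRF anti-pH2AX (S139) cryptate and anti-H2AX-d2 antibodies, 24 hr room temperature; 665/620 nm emission read.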

[4] = qHTS assay to identify small molecule agonists of the hypoxia (HIF-1) signaling pathway (AID 1224846; active means well fitted activation curve with a large enough effect in the signal ratio in the repeat runs, not every such curve was filed as active; the % refers to the signal ratio)
Summary of the method: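 Measured by blue/green FRET after loading CCF4-AM: beta-lactamase expressed from a hypoxia response element in ME-180 cells. Test agents were delivered in DMSO and left 17 hrs; cells had been plated 5 hrs earlier in low-serum (0.5% dialyzed FBS) medium.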

[5] = qHTS assay to identify small molecule agonists of H2AX - cell viability counter screen (AID 1224847; calls by dose curve; further: top concentration of the series differs between compounds; nearly all actives have a fitted effect of over 30% in size)
Summary of the method: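 Read-out: CellTiter-Glo luminescence, 30 min RT. Cells: wild-type CHO-K1, 1000/well, 10% FBS, plated overnight at 37C. Treatment: 15 concentrations, 3 hr, 37C, 0.76% DMSO.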

[6] = qHTS RealTime-Glo MT Cell Viability Assay in HepG2 cells - 24 hour (AID 1224867); further: nearly all actives have a fitted effect of over 50% in size
Summary of the method: (§1)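 HepG2 suspension premixed with RealTime-Glo reagents is plated at 600 cells per well and left 5 h at 37 C/5% CO2. Compounds in DMSO then go in, and bioluminescence reflecting viable cell number is recorded over 40 h.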

[7] = qHTS RealTime-Glo MT Cell Viability Assay in HEK293 cells - 32 hour (AID 1224868); further: top concentration of the series differs between compounds; nearly all actives have a fitted effect of over 50% in size
Summary of the method: (§2)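 Reads taken at 0, 8, 16, 24, 32 and 40 h from the same wells. HEK293 cells (600/well) carried RealTime-Glo reagents from seeding, with compound added after a 5 h settle at 37 C.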

[8] = A CellTox Green Cytotoxicity Assay to monitor cytotoxicity in HEK293 cells - 0 hour (AID 1224869); further: nearly all actives have a fitted effect of over 50% in size
Summary of the method: (§3)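 Each value comes from one timepoint of a single continuous run in which HEK293 cells with CellTox Green were exposed to compound for up to 40 h at 37 C, dye fluorescence rising with cell death.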

[9] = qHTS RealTime-Glo MT Cell Viability Assay in HepG2 cells - 40 hour (AID 1224870); further: nearly all actives have a fitted effect of over 50% in size
Summary of the method: (§4)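 HepG2 cells (600/well) mixed with RealTime-Glo MT reagent, settled 5 h at 37 C/5% CO2 before compound addition. Nonlytic NanoLuc luminescence from viable-cell prosubstrate reduction read repeatedly during 40 h treatment at 37 C.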

[10] = A CellTox Green Cytotoxicity Assay to monitor cytotoxicity in HEK293 cells - 40 hour (AID 1224871); further: nearly all actives have a fitted effect of over 45% in size
Summary of the method: as §3

[11] = qHTS RealTime-Glo MT Cell Viability Assay in HEK293 cells - 16 hour (AID 1224872)
Summary of the method: as §2

[12] = qHTS RealTime-Glo MT Cell Viability Assay in HepG2 cells - 8 hour (AID 1224873); further: nearly all actives have a fitted effect of over 55% in size
Summary of the method: as §4

[13] = qHTS RealTime-Glo MT Cell Viability Assay in HEK293 cells - 40 hour (AID 1224874); details: RealTime-Glo luminescence; max response: active compounds read low; further: nearly all actives have a fitted effect of over 50% in size
Summary of the method: (§5)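 qHTS format; HEK293 cells with NanoLuc/prosubstrate reagent, 37 C/5% CO2 for 5 h pre-dosing; compounds 23 nL in DMSO; luminescence at each time point reflects viable cells.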

[14] = A CellTox Green Cytotoxicity Assay to monitor cytotoxicity in HEK293 cells - 24 hour (AID 1224875); further: series mostly up to about 77 µM; nearly all actives have a fitted effect of over 45% in size
Summary of the method: as §3

[15] = A CellTox Green Cytotoxicity Assay to monitor cytotoxicity in HepG2 cells - 16 hour (AID 1224876); further: nearly all actives have a fitted effect of over 45% in size
Summary of the method: (§6)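 Continuous culture of HepG2 cells with a membrane-impermeant DNA dye; rising fluorescence marks dead cells. Compound exposure lasted up to 40 h at 37 C, with reads every 8 h from 0 h.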

[16] = qHTS RealTime-Glo MT Cell Viability Assay in HepG2 cells - 32 hour (AID 1224877); further: nearly all actives have a fitted effect of over 55% in size
Summary of the method: as §1

[17] = A CellTox Green Cytotoxicity Assay to monitor cytotoxicity in HepG2 cells - 24 hour (AID 1224878); further: nearly all actives have a fitted effect of over 45% in size
Summary of the method: as §6

[18] = A CellTox Green Cytotoxicity Assay to monitor cytotoxicity in HepG2 cells - 40 hour (AID 1224879); further: nearly all actives have a fitted effect of over 40% in size
Summary of the method: as §6

[19] = qHTS RealTime-Glo MT Cell Viability Assay in HEK293 cells - 0 hour (AID 1224880)
Summary of the method: as §5
On the % scale 0 is the no-effect control and ±100 the full control effect.

CC1(C)CC(N)CC(C)(CN)C1 (stereo unspecified)
inactive: outcome [1] | outcome [2] | outcome [3] | outcome [4] | outcome [5] | Potency [6] | Potency [7] | outcome [8] | outcome [9] | Potency [10] | Potency [11] | Potency [12] | max response [13] -9.67% and 2.41% | Potency [14] | outcome [15] | outcome [16] | Potency [17] | Potency [18] | outcome [19]

COc1ccc(N)c(C)c1
inactive: outcome [1] | outcome [2] | outcome [3] | outcome [4] | outcome [5] | Potency [6] | Potency [7] | outcome [8] | outcome [9] | Potency [10] | Potency [11] | Potency [12] | max response [13] 9.17% and 3.97% | Potency [14] | outcome [15] | outcome [16] | Potency [17] | Potency [18] | outcome [19]

C=C(C)[C@H]1CC=C(C)C(=O)C1
inactive: outcome [1] | outcome [2] | outcome [3] | outcome [4] | outcome [5] | Potency [6] | Potency [7] | outcome [8] | outcome [9] | Potency [10] | Potency [11] | Potency [12] | max response [13] -1.87% and 0.747% | Potency [14] | outcome [15] | outcome [16] | Potency [17] | Potency [18] | outcome [19]

CCCCCCCCCCCC(=O)OC
inactive: outcome [1] | outcome [2] | outcome [3] | outcome [4] | outcome [5] | Potency [6] | Potency [7] | outcome [8] | outcome [9] | Potency [10] | Potency [11] | Potency [12] | max response [13] -2.49% and 7.82% | Potency [14] | outcome [15] | outcome [16] | Potency [17] | Potency [18] | outcome [19]

CCCCCCO
inactive: outcome [1] | outcome [2] | outcome [3] | outcome [4] | outcome [5] | Potency [6] | Potency [7] | outcome [8] | outcome [9] | Potency [10] | Potency [11] | Potency [12] | max response [13] -0.525% and 0.519% | Potency [14] | outcome [15] | outcome [16] | Potency [17] | Potency [18] | outcome [19]

OC1C(O)C(O)C(O)C(O)C1O (stereo unspecified)
inactive: outcome [1] | outcome [2] | outcome [3] | outcome [4] | outcome [5] | Potency [6] | Potency [7] | outcome [8] | outcome [9] | Potency [10] | Potency [11] | Potency [12] | max response [13] 9.45% and 0% | Potency [14] | outcome [15] | outcome [16] | Potency [17] | Potency [18] | outcome [19]

C=CC(C)CCCC(C)(C)O (stereo unspecified)
inactive: outcome [1] | outcome [2] | outcome [3] | outcome [4] | outcome [5] | Potency [6] | Potency [7] | outcome [8] | outcome [9] | Potency [10] | Potency [11] | Potency [12] | max response [13] 5.11% and 3.85% | Potency [14] | outcome [15] | outcome [16] | Potency [17] | Potency [18] | outcome [19]

C[Si]1(C)O[Si](C)(C)O[Si](C)(C)O[Si](C)(C)O1
inactive: outcome [1] | outcome [2] | outcome [3] | outcome [4] | outcome [5] | Potency [6] | Potency [7] | outcome [8] | outcome [9] | Potency [10] | Potency [11] | Potency [12] | max response [13] 3.24% and 9.03% | Potency [14] | outcome [15] | outcome [16] | Potency [17] | Potency [18] | outcome [19]

COc1ccc(C)cc1N
inactive: outcome [1] | outcome [2] | outcome [3] | outcome [4] | outcome [5] | Potency [6] | Potency [7] | outcome [8] | outcome [9] | Potency [10] | Potency [11] | Potency [12] | max response [13] 3.89% and 7.66% | Potency [14] | outcome [15] | outcome [16] | Potency [17] | Potency [18] | outcome [19]

NCCN1CCNCC1
inactive: outcome [1] | outcome [2] | outcome [3] | outcome [4] | outcome [5] | Potency [6] | Potency [7] | outcome [8] | outcome [9] | Potency [10] | Potency [11] | Potency [12] | max response [13] 1.25% and -21.7% | Potency [14] | outcome [15] | outcome [16] | Potency [17] | Potency [18] | outcome [19]

OCc1cccc(Oc2ccccc2)c1
inactive: outcome [1] | outcome [2] | outcome [3] | outcome [4] | outcome [5] | Potency [6] | Potency [7] | outcome [8] | outcome [9] | Potency [10] | Potency [11] | Potency [12] | max response [13] -0.677% and -9.74% | Potency [14] | outcome [15] | outcome [16] | Potency [17] | Potency [18] | outcome [19]

O=C(O)/C=C/C(=O)O
inactive: outcome [1] | outcome [2] | outcome [3] | outcome [4] | outcome [5] | Potency [6] | Potency [7] | outcome [8] | outcome [9] | Potency [10] | Potency [11] | Potency [12] | max response [13] -4.18% and -12.4% | Potency [14] | outcome [15] | outcome [16] | Potency [17] | Potency [18] | outcome [19]

COc1ccc(CCC(C)=O)cc1
inactive: outcome [1] | outcome [2] | outcome [3] | outcome [4] | outcome [5] | Potency [6] | Potency [7] | outcome [8] | outcome [9] | Potency [10] | Potency [11] | Potency [12] | max response [13] 7.39% and 0.508% | Potency [14] | outcome [15] | outcome [16] | Potency [17] | Potency [18] | outcome [19]

CCCCCCC=O
inactive: outcome [1] | outcome [2] | outcome [3] | outcome [4] | outcome [5] | Potency [6] | Potency [7] | outcome [8] | outcome [9] | Potency [10] | Potency [11] | Potency [12] | max response [13] 0.391% and 24.5% | Potency [14] | outcome [15] | outcome [16] | Potency [17] | Potency [18] | outcome [19]

From PubChem BioAssay (Tox21)
